In all, about 5,500 compounds went through this assay and about 2,000 (36%) were called active. Inconclusive results (about 18%) are left out. No stated cut-off is given here; in the data, active means normalized growth mostly below about 0.91 (no sharp cut-off); inconclusive means no clear call, values can overlap the other calls; inactive means mostly above about 0.92. This is one part of the list.
Assay: chemical genetic growth profiling, strain panel (AID 1159580);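 further: tested at 20 µM; growth read once vehicle control cultures reached saturation at 30 °C; 1 = growth at the plate median or of vehicle wells; lower values mean less growth of the strain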
Conditions: growth OD

Measured: normalized growth

COC(=O)C(C)c1ccc(C(=O)c2cccs2)cc1 (configuration not stated)
active: S. cerevisiae deletion strains, locus YNL307C, strain MCK1, active compounds read low 0.819 | S. cerevisiae deletion strains, locus YOR184W, strain ser1, active compounds read low 0.747
inactive: S. cerevisiae deletion strains, locus YJR075W, strain HOC1, active compounds read low 1.07 | S. cerevisiae deletion strains, locus YKL009W, strain mrt4, active compounds read low 0.905 | S. cerevisiae deletion strains, locus YKL068W, active compounds read low 0.967 | S. cerevisiae deletion strains, locus YKL085W, strain MDH1 (second series), active compounds read low 0.941 | S. cerevisiae deletion strains, locus YKL085W, strain MDH1, active compounds read low 0.941 | S. cerevisiae deletion strains, locus YKL160W, strain elf1, active compounds read low 1 | S. cerevisiae deletion strains, locus YKL190W, strain CNB1, active compounds read low 0.997 | S. cerevisiae deletion strains, locus YKR001C, strain vps1, active compounds read low 0.936 | S. cerevisiae deletion strains, locus YKR026C, strain gcn3, active compounds read low 1 | S. cerevisiae deletion strains, locus YKR091W, strain srl3, active compounds read low 1.01 | S. cerevisiae deletion strains, locus YLL001W, strain dnm1, active compounds read low 1.01 | S. cerevisiae deletion strains, locus YLL026W, active compounds read low 1.01 | S. cerevisiae deletion strains, locus YLL041C, strain sdh2, active compounds read low 1.01 | S. cerevisiae deletion strains, locus YLR027C, strain aat2, active compounds read low 1.01 | S. cerevisiae deletion strains, locus YLR039C, strain RIC1, active compounds read low 0.862 | S. cerevisiae deletion strains, locus YLR058C, strain SHM2, active compounds read low 0.989 | S. cerevisiae deletion strains, locus YLR102C, strain apc9, active compounds read low 0.966 | S. cerevisiae deletion strains, locus YLR113W, strain HOG1, active compounds read low 0.943 | S. cerevisiae deletion strains, locus YLR221C, strain rsa3, active compounds read low 0.978 | S. cerevisiae deletion strains, locus YLR258W, strain gsy2, active compounds read low 1.02 | S. cerevisiae deletion strains, locus YLR262C, strain YPT6 (second series), active compounds read low 0.998 | S. cerevisiae deletion strains, locus YLR262C, strain YPT6, active compounds read low 0.842 | S. cerevisiae deletion strains, locus YLR268W, strain sec22, active compounds read low 0.956 | S. cerevisiae deletion strains, locus YLR320W, strain mms22, active compounds read low 1.01 | S. cerevisiae deletion strains, locus YLR330W, strain CHS5, active compounds read low 0.979 | S. cerevisiae deletion strains, locus YLR342W, strain FKS1 (second series), active compounds read low 0.881 | S. cerevisiae deletion strains, locus YLR342W, strain FKS1, active compounds read low 1.02 | S. cerevisiae deletion strains, locus YLR357W, strain rsc2, active compounds read low 1.02 | S. cerevisiae deletion strains, locus YLR370C, strain arc18, active compounds read low 1.01 | S. cerevisiae deletion strains, locus YLR371W, strain rom2, active compounds read low 0.958 | S. cerevisiae deletion strains, locus YLR384C, strain iki3, active compounds read low 1.01 | S. cerevisiae deletion strains, locus YLR418C, strain cdc73, active compounds read low 1.06 | S. cerevisiae deletion strains, locus YML016C, strain PPZ1, active compounds read low 0.993 | S. cerevisiae deletion strains, locus YML032C, strain rad52, active compounds read low 0.934 | S. cerevisiae deletion strains, locus YML120C, strain ndi1, active compounds read low 1.01 | S. cerevisiae deletion strains, locus YML124C, strain tub3, active compounds read low 0.958 | S. cerevisiae deletion strains, locus YMR058W, strain fet3, active compounds read low 1.01 | S. cerevisiae deletion strains, locus YMR078C, strain ctf18, active compounds read low 0.934 | S. cerevisiae deletion strains, locus YMR125W, strain sto1, active compounds read low 1.02 | S. cerevisiae deletion strains, locus YMR129W, active compounds read low 1.01 | S. cerevisiae deletion strains, locus YMR205C, strain PFK2, active compounds read low 1.01 | S. cerevisiae deletion strains, locus YMR223W, strain ubp8, active compounds read low 0.913 | S. cerevisiae deletion strains, locus YMR231W, strain pep5, active compounds read low 0.996 | S. cerevisiae deletion strains, locus YMR263W, strain SAP30, active compounds read low 1.01 | S. cerevisiae deletion strains, locus YMR307W, strain GAS1, active compounds read low 0.973 | S. cerevisiae deletion strains, locus YNL067W, strain RPL9B, active compounds read low 0.988 | S. cerevisiae deletion strains, locus YNL071W, strain lat1, active compounds read low 1.01 | S. cerevisiae deletion strains, locus YNL128W, strain TEP1, active compounds read low 1.03 | S. cerevisiae deletion strains, locus YNL153C, strain GIM3, active compounds read low 1.02 | S. cerevisiae deletion strains, locus YNL183C, strain NPR1, active compounds read low 0.912 | S. cerevisiae deletion strains, locus YNL209W, strain ssb2, active compounds read low 1.01 | S. cerevisiae deletion strains, locus YNL233W, strain BNI4, active compounds read low 1.01 | S. cerevisiae deletion strains, locus YNL248C, strain rpa49, active compounds read low 1 | S. cerevisiae deletion strains, locus YNL250W, strain rad50, active compounds read low 0.976 | S. cerevisiae deletion strains, locus YNL271C, strain bni1, active compounds read low 0.939 | S. cerevisiae deletion strains, locus YNL298W, strain CLA4, active compounds read low 0.932 | S. cerevisiae deletion strains, locus YNL322C, strain KRE1 (second series), active compounds read low 1.01 | S. cerevisiae deletion strains, locus YNL322C, strain KRE1, active compounds read low 0.991 | S. cerevisiae deletion strains, locus YNR049C, strain mso1, active compounds read low 1.02 | S. cerevisiae deletion strains, locus YNR052C, strain pop2, active compounds read low 0.945 | S. cerevisiae deletion strains, locus YOL006C, strain TOP1, active compounds read low 0.921 | S. cerevisiae deletion strains, locus YOL012C, strain htz1 2.2 | S. cerevisiae deletion strains, locus YOL147C, strain pex11, active compounds read low 0.97 | S. cerevisiae deletion strains, locus YOR001W, strain rrp6, active compounds read low 0.983 | S. cerevisiae deletion strains, locus YOR061W, strain CKA2, active compounds read low 0.985 | S. cerevisiae deletion strains, locus YOR069W, strain VPS5, active compounds read low 0.986 | S. cerevisiae deletion strains, locus YOR070C, strain gyp1, active compounds read low 1.01 | S. cerevisiae deletion strains, locus YOR080W, strain dia2, active compounds read low 1.02 | S. cerevisiae deletion strains, locus YOR083W, strain WHI5, active compounds read low 1 | S. cerevisiae deletion strains, locus YOR106W, strain vam3, active compounds read low 0.995 | S. cerevisiae deletion strains, locus YOR136W, strain idh2, active compounds read low 0.959 | S. cerevisiae deletion strains, locus YOR144C, strain elg1, active compounds read low 0.96 | S. cerevisiae deletion strains, locus YOR231W, strain MKK1, active compounds read low 0.954 | S. cerevisiae deletion strains, locus YOR265W, strain rbl2, active compounds read low 1 | S. cerevisiae deletion strains, locus YOR270C, strain vph1, active compounds read low 0.969 | S. cerevisiae deletion strains, locus YOR290C, strain snf2, active compounds read low 1 | S. cerevisiae deletion strains, locus YOR316C, strain cot1, active compounds read low 0.97 | S. cerevisiae deletion strains, locus YPL051W, strain arl3, active compounds read low 1 | S. cerevisiae deletion strains, locus YPL055C, strain LGE1, active compounds read low 1.04 | S. cerevisiae deletion strains, locus YPL078C, strain atp4, active compounds read low 1.01 | S. cerevisiae deletion strains, locus YPL106C, strain sse1, active compounds read low 1.01 | S. cerevisiae deletion strains, locus YPL240C, strain hsp82, active compounds read low 1.02 | S. cerevisiae deletion strains, locus YPL241C, strain CIN2, active compounds read low 0.995 | S. cerevisiae deletion strains, locus YPL256C, strain CLN2, active compounds read low 0.962 | S. cerevisiae deletion strains, locus YPR119W, strain clb2, active compounds read low 0.971 | S. cerevisiae deletion strains, locus YPR141C, strain kar3, active compounds read low 0.968 | S. cerevisiae deletion strains, locus YPR163C, strain tif3, active compounds read low 0.95 | S. cerevisiae deletion strains, locus YPR167C, strain met16, active compounds read low 0.967 | S. cerevisiae deletion strains, strain wtn01, active compounds read low 0.982 | S. cerevisiae strains, strain wild type, active compounds read low 0.983
